Assay results as given in PubChem BioAssay (Tox21).
Results filed as inconclusive are left out. Calls of active or inactive are those of the source. The call rests on the fitted dose curve; in most records, active means well fitted curve in the direction sought with a large enough effect in the repeat runs; inconclusive means weak or mixed curves; inactive means no such curve, though single readings can be large; an effect the other way counts as inactive or inconclusive.

Legend:
[1] = qHTS RealTime-Glo MT Cell Viability Assay in HEK293 cells - 32 hour (AID 1224868); further: top concentration of the series differs between compounds; nearly all actives have a fitted effect of over 50% in size
Outline: (§1)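 Reads taken at 0, 8, 16, 24, 32 and 40 h from the same wells. HEK293 cells (600/well) carried RealTime-Glo reagents from seeding, with compound added after a 5 h settle at 37 C.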

[2] = A CellTox Green Cytotoxicity Assay to monitor cytotoxicity in HEK293 cells - 0 hour (AID 1224869); further: nearly all actives have a fitted effect of over 50% in size
Outline: (§2)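 Seeding of HEK293 cells together with cytotoxicity dye preceded a 5 h incubation at 37 C/5% CO2. Test compounds in DMSO were then added and fluorescence monitored across 40 h.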

[3] = qHTS RealTime-Glo MT Cell Viability Assay in HepG2 cells - 40 hour (AID 1224870); further: nearly all actives have a fitted effect of over 50% in size
Outline: (§3)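 Real-time viability: cells seeded at 600 per well together with NanoLuc and cell-permeant prosubstrate, compounds added after 5 h incubation. Luminescence tracked at 0, 8, 16, 24, 32 and 40 h of exposure.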

[4] = A CellTox Green Cytotoxicity Assay to monitor cytotoxicity in HEK293 cells - 40 hour (AID 1224871); further: nearly all actives have a fitted effect of over 45% in size
Outline: as §2

[5] = qHTS RealTime-Glo MT Cell Viability Assay in HEK293 cells - 16 hour (AID 1224872); further: top concentration of the series differs between compounds; nearly all actives have a fitted effect of over 50% in size
Outline: as §1

[6] = qHTS RealTime-Glo MT Cell Viability Assay in HepG2 cells - 8 hour (AID 1224873); further: nearly all actives have a fitted effect of over 55% in size
Outline: as §3

[7] = qHTS RealTime-Glo MT Cell Viability Assay in HEK293 cells - 40 hour (AID 1224874); conditions: RealTime-Glo luminescence, stronger effect = lower value; further: nearly all actives have a fitted effect of over 50% in size
Outline: (§4)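 Tox21 screen in HEK293 using RealTime-Glo MT chemistry, with cells and reagent co-dispensed. Luminescence proportional to viable cell number was captured at intervals during 40 h compound exposure at 37 C.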

[8] = A CellTox Green Cytotoxicity Assay to monitor cytotoxicity in HEK293 cells - 24 hour (AID 1224875); further: series mostly up to about 77 µM; nearly all actives have a fitted effect of over 45% in size
Outline: as §2

[9] = A CellTox Green Cytotoxicity Assay to monitor cytotoxicity in HepG2 cells - 16 hour (AID 1224876); further: nearly all actives have a fitted effect of over 45% in size
Outline: (§5)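 Nonlytic assay: viable cells exclude the dye, so fluorescence scales with cell death. HepG2 at 600 cells/well, compounds added after 5 h, signal read across 40 h.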

[10] = qHTS RealTime-Glo MT Cell Viability Assay in HepG2 cells - 32 hour (AID 1224877); further: nearly all actives have a fitted effect of over 55% in size
Outline: (§6)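 HepG2 suspension premixed with RealTime-Glo reagents is plated at 600 cells per well and left 5 h at 37 C/5% CO2. Compounds in DMSO then go in, and bioluminescence reflecting viable cell number is recorded over 40 h.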

[11] = A CellTox Green Cytotoxicity Assay to monitor cytotoxicity in HepG2 cells - 24 hour (AID 1224878); further: nearly all actives have a fitted effect of over 45% in size
Outline: as §5

[12] = A CellTox Green Cytotoxicity Assay to monitor cytotoxicity in HepG2 cells - 40 hour (AID 1224879); further: nearly all actives have a fitted effect of over 40% in size
Outline: as §5

[13] = qHTS RealTime-Glo MT Cell Viability Assay in HEK293 cells - 0 hour (AID 1224880)
Outline: as §4

[14] = A CellTox Green Cytotoxicity Assay to monitor cytotoxicity in HEK293 cells - 32 hour (AID 1224881); further: nearly all actives have a fitted effect of over 40% in size
Outline: as §2

[15] = A CellTox Green Cytotoxicity Assay to monitor cytotoxicity in HepG2 cells - 0 hour (AID 1224882); further: nearly all actives have a fitted effect of over 35% in size
Outline: as §5

[16] = A CellTox Green Cytotoxicity Assay to monitor cytotoxicity in HepG2 cells - 32 hour (AID 1224883); further: nearly all actives have a fitted effect of over 50% in size
Outline: as §5

[17] = A CellTox Green Cytotoxicity Assay to monitor cytotoxicity in HEK293 cells - 8 hour (AID 1224884); further: nearly all actives have a fitted effect of over 35% in size
Outline: as §2

[18] = qHTS RealTime-Glo MT Cell Viability Assay in HepG2 cells - 16 hour (AID 1224885); further: nearly all actives have a fitted effect of over 50% in size
Outline: as §6

[19] = qHTS RealTime-Glo MT Cell Viability Assay in HEK293 cells - 24 hour (AID 1224886)
Outline: as §1

[20] = qHTS RealTime-Glo MT Cell Viability Assay in HEK293 cells - 8 hour (AID 1224887)
Outline: as §4
On the % scale 0 is the no-effect control and ±100 the full control effect.

C=CC(=O)OCCOCCOCC
inactive: outcome [1] | outcome [2] | outcome [3] | Potency [4] | outcome [5] | outcome [6] | max response [7] 21.6% | Potency [8] | Potency [9] | outcome [10] | Potency [11] | Potency [12] | Potency [13] | Potency [14] | Potency [15] | Potency [16] | Potency [17] | outcome [18] | outcome [19] | outcome [20]

C=CCCCCCCCCOC(C)=O
inactive: outcome [1] | outcome [2] | outcome [3] | Potency [4] | outcome [5] | outcome [6] | max response [7] 0.238% | Potency [8] | Potency [9] | outcome [10] | Potency [11] | Potency [12] | Potency [13] | Potency [14] | Potency [15] | Potency [16] | Potency [17] | outcome [18] | outcome [19] | outcome [20]

Clc1cc(Cl)c(Cl)c(Cl)c1Cl
inactive: outcome [1] | outcome [2] | outcome [3] | Potency [4] | outcome [5] | outcome [6] | max response [7] -0.18% | Potency [8] | Potency [9] | outcome [10] | Potency [11] | Potency [12] | Potency [13] | Potency [14] | Potency [15] | Potency [17] | outcome [18] | outcome [19] | outcome [20]

CCCCC(O)/C=C(C)/C=C/C=C/C(=O)N1CCCC1=O (configuration not stated)
inactive: outcome [1] | outcome [2] | outcome [3] | Potency [4] | outcome [5] | outcome [6] | max response [7] 2.14% | Potency [8] | Potency [9] | outcome [10] | Potency [11] | Potency [13] | Potency [14] | Potency [15] | Potency [16] | Potency [17] | outcome [18] | outcome [19] | outcome [20]

O=CN1CCCCC1
inactive: outcome [1] | outcome [2] | outcome [3] | Potency [4] | outcome [5] | outcome [6] | max response [7] 1.3% | Potency [8] | Potency [9] | outcome [10] | Potency [11] | Potency [13] | Potency [14] | Potency [15] | Potency [16] | Potency [17] | outcome [18] | outcome [19]

Nc1cc(S(=O)(=O)O)ccc1O
inactive: outcome [1] | outcome [2] | outcome [3] | Potency [4] | outcome [5] | outcome [6] | max response [7] 14.9% | Potency [8] | Potency [9] | outcome [10] | Potency [11] | Potency [12] | Potency [13] | Potency [14] | Potency [15] | Potency [16] | Potency [17] | outcome [18] | outcome [19] | outcome [20]

O=C(O)CCCCCCCCCC(=O)O
inactive: outcome [1] | outcome [2] | outcome [3] | Potency [4] | outcome [5] | outcome [6] | max response [7] 0.0039% | Potency [8] | outcome [10] | Potency [11] | Potency [12] | Potency [13] | Potency [14] | Potency [15] | Potency [16] | Potency [17] | outcome [18] | outcome [19]

CC(C)(C)NCC(O)COc1cccc2c1CCC(=O)N2 (configuration not stated)
inactive: outcome [1] | outcome [2] | outcome [3] | Potency [4] | outcome [5] | outcome [6] | max response [7] 5.27% | Potency [8] | Potency [9] | outcome [10] | Potency [11] | Potency [13] | Potency [14] | Potency [15] | Potency [16] | Potency [17] | outcome [18] | outcome [19] | outcome [20]

Cc1cc(=O)oc2cc(O[C@@H]3SC[C@@H](O)[C@H](O)[C@H]3O)ccc12
inactive: outcome [1] | outcome [2] | outcome [3] | Potency [4] | outcome [5] | outcome [6] | max response [7] -5.1% | Potency [8] | Potency [9] | outcome [10] | Potency [11] | Potency [12] | Potency [13] | Potency [14] | Potency [15] | Potency [16] | Potency [17] | outcome [18] | outcome [19] | outcome [20]

O=C(O)P(=O)(O)O
inactive: outcome [1] | outcome [2] | outcome [3] | Potency [4] | outcome [5] | outcome [6] | max response [7] 10.7% | Potency [8] | outcome [10] | Potency [11] | Potency [12] | Potency [13] | Potency [14] | Potency [15] | Potency [16] | Potency [17] | outcome [18] | outcome [19]

CN(C)CCc1c[nH]c2ccc(C[C@H]3COC(=O)N3)cc12
inactive: outcome [1] | outcome [2] | outcome [3] | Potency [4] | outcome [5] | outcome [6] | max response [7] 2.27% | Potency [8] | outcome [10] | Potency [11] | Potency [12] | Potency [13] | Potency [14] | Potency [15] | Potency [16] | Potency [17] | outcome [18] | outcome [19] | outcome [20]

CN(C)CCC[C@@]1(c2ccc(F)cc2)OCc2cc(C#N)ccc21
inactive: outcome [1] | outcome [2] | outcome [3] | Potency [4] | outcome [5] | outcome [6] | max response [7] -9.59% | Potency [8] | Potency [9] | outcome [10] | Potency [11] | Potency [12] | Potency [13] | Potency [14] | Potency [15] | Potency [16] | Potency [17] | outcome [18] | outcome [19] | outcome [20]

COC(=O)C(c1ccccc1Cl)N1CCc2sccc2C1 (configuration not stated)
inactive: outcome [1] | outcome [2] | outcome [3] | Potency [4] | outcome [5] | outcome [6] | max response [7] -3.35% | Potency [8] | Potency [9] | outcome [10] | Potency [11] | Potency [12] | Potency [13] | Potency [14] | Potency [15] | Potency [16] | Potency [17] | outcome [18] | outcome [19] | outcome [20]

CN(C)CCCN(C)C
inactive: activity change, negative = cytotoxic [1] 0.277% [at 6.97 µM] | cytotoxicity [2] 0.262% [at 6.97 µM] | activity change, negative = cytotoxic [3] 1.14% [at 6.97 µM] | cytotoxicity increase [4] -1.24% [at 6.97 µM] | activity change, negative = cytotoxicity [5] -4.3% [at 6.97 µM] | viability change, negative = cytotoxic [6] 0.94% [at 6.97 µM] | max response [7] 0.838% | activity change [8] -1.21% [at 6.97 µM, stronger effect = higher value] | cytotoxicity increase [9] -15.4% [at 6.97 µM] | activity change, negative = cytotoxic [10] 0.21% [at 6.97 µM] | cytotoxicity [11] -15.5% [at 6.97 µM] | activity change, negative = cytotoxicity [13] -1.25% [at 6.97 µM] | cytotoxicity increase [14] -0.385% [at 6.97 µM] | cytotoxicity [15] -10.6% [at 6.97 µM] | cytotoxicity increase [17] -3.24% [at 6.97 µM] | activity change, negative = cytotoxic [18] 0.141% [at 6.97 µM] | activity change, negative = cytotoxicity [19] 3.07% [at 6.97 µM]
